Assay outcomes: PubChem, several laboratories
BaF3 tox: parental Ba/F3 cell viability inhibition, counter-screen for JAK2V617F inhibitor project, murine pro-B, CellTiter-Glo luminescence; CellTiter-Glo ATP luminescence; hit rate 1.1% among 220,000; inhibition, % at 5.6 µM;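 active = inhibition above a per-campaign cutoff, the mean inhibition of all tested compounds plus 3 SD, cut at about 27% in these data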
IEC-6 tox-1: cytotoxicity in IEC-6 intestinal epithelial cells, primary screen, cytotoxicity control for KLF5 inhibitor project, cell-based, luminescence | hit rate 0.78% among 290,000 | inhibition, % at 5 µM | IEC-6 cytotoxicity, luminescence viability; in the data active = inhibition above about 22%
Ba/F3 V617F tox: reduced viability of JAK2V617F-dependent Ba/F3 cells, primary screen, JAK2V617F inhibitor project, cell-based, Ba/F3 EpoR-JAK2V617F, luminescence; ATP luminescence; inhibition, % at 5.6 µM; hit rate 1.1% among 220,000;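 active = inhibition above the campaign mean plus 3 SD over all tested compounds, cut at about 24% in these data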;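 note: cytokine-independent growth of Ba/F3 cells driven by EpoR plus mutant JAK2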
KLF5 inh: KLF5 expression inhibitors, primary screen, DLD-1 cells, luminescence; DLD-1 KLF5 promoter-luciferase reporter; inhibition, % at 5 µM; hit rate 0.23% among 290,000; AID 1700, 2009;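 active = inhibition above a per-plate limit of that plate's mean compound inhibition plus 3 SD, cut at about 60% in these data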;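 note: higher means less KLF5 promoter-driven luciferase light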
APP 5UTR inh: inhibitors of APP translation via 5'UTR reporter, primary screen, APP 5'UTR luciferase, SH-SY5Y cells. SH-SY5Y APP 5'UTR-luciferase reporter, luminescence. inhibition, % at 2 µM. hit rate 0.82% among 190,000;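 active = inhibition above a set limit, derived from the sample mean plus 3 SD, cut at about 45% in these data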
KLF5 inh confirm: KLF5 expression inhibitors, confirmation, DLD-1 cells, luminescence | shares compounds with KLF5 inh | DLD-1 KLF5 promoter firefly luciferase reporter | inhibition, % at 4 µM | hit rate 79% among 610 | AID 1834, 2009;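 active = inhibition above a set limit taken from the earlier primary screen, cut at about 63% in these data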
IEC-6 tox-2: cytotoxicity in rat IEC-6 cells, cytotoxicity control for KLF5 inhibitor project, cell-based, luminescence, triplicate | hit rate 56% among 610 | inhibition, % at 4 µM | AID 1905, 2009 | shares compounds with KLF5 inh | IEC-6 rat intestinal cells, viability luminescence; in the data active = inhibition above about 23%;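 note: cells exposed to compounds for 48 hours before viability read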
A number is an active result; - = inactive; . = no result shown. Hits are enriched below; roughly 1.9% of the tested compounds scored in any of these assays.

SMILES	BaF3 tox	IEC-6 tox-1	Ba/F3 V617F tox	KLF5 inh	APP 5UTR inh	KLF5 inh confirm	IEC-6 tox-2
O=C(CN1CCN(c2ccc(F)cc2)CC1)Nc1ccc(F)c(F)c1	-	-	-	-	-	.	.
Cc1sc2ncnc(N/N=C/c3ccc(O)cc3)c2c1C	-	-	-	-	-	.	.
Cc1ccc(C)c(CSc2nc3[nH]ncc3c(=O)[nH]2)c1	76	63	83	65	85	68	53
O=C(NC1CCc2ccccc21)c1cc(COc2c(F)cccc2F)on1 (centres undefined)	-	-	-	-	.	.	.
Cc1cc(=O)oc2cc(OCC(=O)NCCCN3CCCC3=O)c(Cl)cc12	.	-	.	-	.	.	.
O=C(c1cc(-c2ccccc2Cl)on1)N1CCCC1	.	-	.	74.3	.	65.3	-
COc1ccc(CNC(=O)CN(C(=O)c2csnn2)c2ccc(C(C)=O)cc2)cc1	.	-	.	-	.	.	.
COCC(=O)NCCc1nc(-c2ccccc2)cs1	-	-	-	-	-	.	.
COc1cc2c(cc1NC(=O)C(C)N1CCN(S(=O)(=O)c3ccc(C)c(C)c3)CC1)oc1ccccc12 (centres undefined)	-	-	-	-	-	.	.
COc1ccc(-n2ncc3c(N4CCCCC4)ncnc32)cc1	-	-	-	65	-	88	-
CC(=O)Oc1ccc(C2C3=C(CC(C)(C)CC3=O)Nc3cc4c(cc32)OCCO4)cc1 (centres undefined)	-	-	-	-	-	.	.
COc1ccccc1NC(=O)c1nnn(CC(=O)Nc2ccccc2)c1N	-	-	-	-	-	.	.
CC(=O)Nc1nc2c(c3c1c(=O)oc1ccccc13)CC(C)CC2 (centres undefined)	-	-	-	-	-	.	.
O=C(CCc1ccc(S(=O)(=O)N2CCOCC2)cc1)N/N=C/c1ccc(F)cc1F	-	-	-	-	-	.	.
O=C1OCC2=C1C(c1ccc3c(c1)OCO3)Sc1ccccc1N2 (centres undefined)	-	-	-	-	-	.	.
O=C(Nc1cccc(Cl)c1)Nc1cccc(C(=O)O)c1	-	-	-	-	.	.	.
C=CCOC(=O)C(C#N)c1nc2ccccc2nc1N1CCN(c2ccccc2OCC)CC1 (centres undefined)	-	-	-	-	-	.	.
Oc1ccc(/C=C/c2ccc3ccccc3n2)cc1	39	26	68	78	-	-	-
Cc1cc(-c2ccccc2)n(-c2cc(N/N=C/c3ccccc3O)ncn2)n1	76.3	-	68.8	70.0	96.0	88.0	-
Cc1ccc(C=Nc2ccccc2C(N)=O)s1	66.7	80.6	66.1	62.7	-	-	31.9
O=c1[nH]cc(O)c(=O)[nH]1	-	-	-	-	.	.	.
C=CCc1cccc(/C=N/NC(=O)c2ccc3nc[nH]c3c2)c1O	.	-	.	62.7	.	-	27.4
O=C(O)c1ccc(N/N=C/c2c[nH]c3ccccc23)cc1	.	-	.	77.0	.	69.9	-
CCn1c(C)c(C(C)=O)c(N2CCN(C(=O)c3ccco3)CC2)nc1=S	-	-	-	-	-	.	.
CCOc1cccc(/C=N/NC(=O)c2ccc3c(c2)OCCO3)c1O	.	-	.	65	.	93	-
SMILES	BaF3 tox	IEC-6 tox-1	Ba/F3 V617F tox	KLF5 inh	APP 5UTR inh	KLF5 inh confirm	IEC-6 tox-2
Oc1ccccc1C(Nc1nccs1)c1ccc2cccnc2c1O (centres undefined)	-	-	-	-	.	.	.
O=C(CCl)Nc1cc(SCC(O)CO)cc([N+](=O)[O-])c1 (centres undefined)	99	-	99	84	-	112	34
CCCCN(C(=O)CNC(=O)c1ccco1)C(C(=O)NC1CCCC1)c1ccc(OC)cc1 (centres undefined)	-	-	-	-	-	.	.
CCN1C(=O)OC2(CCCCC2)C1(C)O (centres undefined)	-	-	-	-	-	.	.
O=c1cnnc(N/N=C/c2ccccn2)[nH]1	50.6	-	40.7	75.7	.	71.6	49.7
CCN(CC)CCn1nc2c3c(cccc3c1=O)-c1ccccc1-2	100	87	102	72	68	-	75
Cc1ccc(NC(=O)c2cc3ccccc3oc2=O)cc1S(=O)(=O)N(C)C	-	-	-	75.5	47.1	87.2	-
O=c1cc(-c2ccccc2)[nH]c2ccc(F)cc12	74	82	75	69	92	82	57
CCOC(=O)CS(=O)(=O)c1ccccc1	-	-	-	-	-	.	.
COc1cc(C(=O)N/N=C(\C)c2ccccn2)cc(OC)c1OC	.	96	.	84	.	-	35
Clc1ccccc1/C=C/c1nc(-c2ccccn2)no1	-	-	-	72	.	73	-
c1ccc(-c2noc(-c3ccc4ccccc4c3)n2)nc1	-	-	-	81.6	48.6	106.0	-
COCCN=c1scc(-c2ccco2)n1/N=C/c1ccc(O)c(O)c1O	-	-	-	-	-	.	.
COc1ccc(C)cc1NC(=O)c1nnn(Cc2cc(C)ccc2C)c1N	-	-	-	-	-	.	.
Oc1cccc2ccc(Nc3ccccn3)nc12	76	-	98	105	80	102	-
C[C@@H](C(=O)Nc1nc(-c2ccccn2)cs1)N1C(=O)C2CCCCC2C1=O (some centres undefined)	-	-	-	-	.	.	.
O=C(Nc1ccc(Cl)cc1)Nc1cccc(C(=O)O)c1	-	-	-	66	-	72	-
O=C(O)c1cccc(COc2ccc3c(c2)CCC3)c1	-	-	-	97.6	.	99.8	-
CN=c1scc(-c2cccs2)n1/N=C/c1ccccc1O	-	-	-	108.1	53.1	94.9	-
CC(=NC1CCCC1)c1c(C)[nH]n(-c2nc3ccccc3s2)c1=O	-	-	-	72	-	-	-
CCCc1ccc(-c2ccc(/C=C/C(=O)O)cc2)nc1	-	-	-	79	46	83	-
O=C(Nc1cccnc1)c1cccs1	87	-	46	72	-	70	-
Cc1cnc(NC(=O)CSc2ccc(Cl)cc2)s1	-	-	-	-	-	.	.
O=C(CNC(=O)c1ccccc1F)OCC(=O)N1CCCc2ccccc21	-	-	-	-	-	.	.
CCCS(=O)(=O)c1cnc(C2COc3ccccc3O2)nc1N (centres undefined)	.	-	.	98	.	78	-
SMILES	BaF3 tox	IEC-6 tox-1	Ba/F3 V617F tox	KLF5 inh	APP 5UTR inh	KLF5 inh confirm	IEC-6 tox-2
O=C1CCCCC1Sc1nnc(-c2ccc3c(c2)OCO3)o1 (centres undefined)	-	-	-	66	-	-	-
CSc1nc(N(C)NC(=O)c2ccc(F)cc2)c2ccccc2n1	73	78	72	79	95	78	61
CCCCSc1nc(C)cc(SCC(=O)N/N=C/c2cccc(OC)c2O)n1	-	-	-	-	-	.	.
O=C(NNC(=O)C1CC1)c1cc(Cl)nc2ccccc12	.	-	.	-	.	.	.
O=C(O)c1cccc(N/N=C/c2ccc(OC(F)(F)F)cc2)c1	.	-	.	71	.	67	-
O=C(NCCc1ccccc1)c1ccc2c(c1)OCO2	.	-	.	62.7	.	-	-
O=C(O)C1CCN(S(=O)(=O)c2cccnc2)CC1	-	-	-	-	-	.	.
O=C(CN1C(=O)c2ccccc2S1(=O)=O)c1ccc2c(c1)OCCO2	-	-	-	90.8	.	96.9	-
CC(=O)CSc1ccc(-c2nc3cc(C)c(C)cc3[nH]2)cn1	-	-	-	64	-	73	-
